The record followed here is PubChem BioAssay AID521 (Sanford-Burnham Center for Chemical Genomics, 2006).

Screen size: about 110,000 compounds; about 730 (0.66%) were called active. What follows is part of a selection rich in actives, with near analogues and random picks from the rest. Unmarked numbers belong to inactive results. Rule as the data show it: active = inhibition above about 50%; inconclusive = no clear call, values can overlap the other calls; inactive = below that.

For the experiment, the target named is Tyrosine-protein phosphatase non-receptor type 7 (Homo sapiens) (UniProt P35236). The experiment is described as follows: HePTP tyrosine phosphatase activity blockers – biochemical, absorbance, leukemia target, primary screen (AID 521).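 Also: plate controls were vehicle for no effect and reference inhibitor for full effect.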 As to conditions: recombinant HePTP phosphatase activity, OD absorbance; at 20 µM; hits give high values.
Sequence of Tyrosine-protein phosphatase non-receptor type 7 (Homo sapiens) (P35236 whole entry, looked up): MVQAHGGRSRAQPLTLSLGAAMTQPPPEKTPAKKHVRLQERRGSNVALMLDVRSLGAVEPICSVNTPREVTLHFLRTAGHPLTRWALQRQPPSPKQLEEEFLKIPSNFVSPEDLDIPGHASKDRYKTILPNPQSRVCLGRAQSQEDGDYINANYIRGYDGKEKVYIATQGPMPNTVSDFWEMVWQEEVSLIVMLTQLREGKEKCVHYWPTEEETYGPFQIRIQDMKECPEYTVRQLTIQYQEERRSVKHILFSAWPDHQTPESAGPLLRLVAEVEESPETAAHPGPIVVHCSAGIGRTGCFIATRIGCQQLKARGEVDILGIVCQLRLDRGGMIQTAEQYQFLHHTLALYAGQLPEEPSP
With `Cc1cc(NCCN2CCCCCC2)n2c(nc3ccccc32)c1C#N`, the inhibition is -9.3%.

For `COc1cc(C(C)=O)ccc1OC(=O)CN1C(=O)c2ccccc2C1=O`, the inhibition was -2.9%. `O=C(Nc1cccc([N+](=O)[O-])c1)c1ccc2c(c1)C(=O)N(N1C(=O)c3ccccc3C1=O)C2=O`: the inhibition was -5.9%.

`O=C(COc1cc2oc(=O)c3c(c2cc1Cl)CCCC3)OCc1ccccc1`: the inhibition is 7%.

In the case of `O=C1NC(=O)N(c2cccc(Br)c2)C(=O)/C1=C/c1cccc([N+](=O)[O-])c1`, the inhibition was 9.5%. Next, `Cc1cccc(N2CCN(C(=O)C(Cl)(Cl)Cl)CC2)c1C`: 5.3%; `Cc1cc(N2C(=O)NC(=O)/C(=C\c3cn(C)c4ccccc34)C2=O)ccc1Br`: 4.9%; `CCc1ccc2oc(-c3ccc(C)c(NC(=O)c4cc(OC)cc(OC)c4)c3)nc2c1`: -3.6%.

`O=Cc1ccc(/C=C2/SC(=S)N(c3cccc(Cl)c3)C2=O)cc1`: the inhibition is 4.5%. `CCOc1ccc(NC(=S)NC(NC(=O)c2cccc(C)c2)C(Cl)(Cl)Cl)cc1` (stereo not given): the inhibition is 4.6%. Next, `Nn1c(NCc2ccccc2)nc2ccccc21`: -4.8%; `Cc1cccc(C(=O)Nc2cccc(NC(=O)COc3ccccc3Cl)c2)c1`: 105% (active). `CCCCOc1c([N+](=O)[O-])cc([N+](=O)[O-])c2nsnc12`: the inhibition is 10.8%. Regarding `CCOc1ccc(NC(=O)Nc2cc(C)on2)cc1`, the inhibition was -4.8%. Then `CCN(CC)c1ccc(C=C2C(=O)N(C)C(=O)N(C)C2=O)c(O)c1`, with -4.9%; and `O=C(O)C1C2C=CC(O2)C1C(=O)Nc1nccs1` (stereo not given), with 104% (active). For `Cc1c(C#N)c2nc3ccccc3n2c(=O)/c1=C\c1c(O)n(-c2ccc(Br)cc2)[nH]c1=O`, the inhibition was 103% (active). Then `O=C1NN(c2ccccc2)C(=O)/C1=C/c1ccc(-c2cccc(C(=O)O)c2)o1`, with 18.1%; and `Cc1ccc(N(CC(O)CN2CCCC2)S(=O)(=O)c2ccccc2)cc1` (stereo not given), with -3.8%. Regarding `O=C1CC(N2CCN(c3ccccc3F)CC2)C(=O)N1c1cccc(Cl)c1` (stereo not given), the inhibition was 5.6%.

Regarding `CCOc1ccccc1NC(=O)c1c(NC(=O)c2ccco2)sc2c1CCC(C)C2` (stereo not given), the inhibition is 4.6%.

As for `CCOc1cccc(-c2cc(C(=O)N3CCCCCC3)c3ccccc3n2)c1`, the inhibition is -11.5%. On to `CCOc1ccccc1C(=O)Nc1ccc(Cl)cc1[N+](=O)[O-]`, for which the inhibition is -5.6%. For the molecule `O=C(Nc1ccc(I)cc1)c1ccc2nccnc2c1`, the inhibition was 8.3%. Turning to `Cc1ccc(-c2cc(C(=O)Nc3ccccc3)c3ccccc3n2)cc1`, the inhibition was 9.3%. In the case of `Cc1cc(C)c2nc3s/c(=C\c4ccc(N(C)C)cc4)c(=O)n3c2c1`, the inhibition was 8.6%. Then `COc1ccc(-c2nc(-c3ccccc3)no2)c(OC)c1`, with 16.7%. On to `Cc1ccc(N2NC(=O)/C(=C/c3ccc(O)c(O)c3)C2=O)cc1C`, for which the inhibition is -5.6%. On to `Cc1cccc(N(CC(O)CN(C)C)S(=O)(=O)c2ccccc2)c1` (stereo not given), for which the inhibition was -7.9%. Next, `CC(=O)C1=C(O)C(=O)N(CCN2CCNCC2)C1c1ccc(C)cc1` (stereo not given): 6%; `O=C(Cc1ccc(Cl)cc1)Nc1ccc(Cl)cc1C(=O)O`: 1.2%. Turning to `O=C1c2ccc3c4c(ccc(c24)C(=O)N1CCOc1ccccc1)CC3`, the inhibition is 3.5%. As to `N#Cc1c(N)nc2cc(N)ccc2c1-c1ccc(O)cc1`, the inhibition is 104% (active). `O=c1[nH]c2ccc(Br)cc2c(-c2ccccc2)c1C1=NNC(c2ccc([N+](=O)[O-])cc2)C1` (stereo not given): the inhibition was 7.3%. For the molecule `COCCNC(=O)/C(=C/c1ccc(-c2cc(Cl)ccc2Cl)o1)NC(=O)c1ccc(C)cc1`, the inhibition was 5.9%. With `O=C(N=Nc1c(O)[nH]c2ccc(F)cc12)c1ccccc1O`, the inhibition was -14.6%. Then `COc1ccc(-c2nnc(SCC(=O)NN)n2-c2ccccc2)cc1`, with -0.1%; and `O=C(Cc1c(O)c2ccccc2[nH]c1=O)NCc1ccc(Cl)cc1`, with -5.2%. Next, `Cc1ccc(C(=O)Nc2ccccc2C(=O)NC2CCCCCC2)cc1`: 2.4%; `Cc1ccc(-c2ccc(/C=C3\Sc4ccccc4C3=O)o2)c([N+](=O)[O-])c1`: -1.6%; `O=C(O)CCCN1C(=O)/C(=C/c2ccccc2)SC1=S`: 8.8%. Next, `COC(=O)c1sc(NC(=O)C2CCCCC2)c(C#N)c1C`: 103% (active); `COc1ccc(/C=C2\SC(=Nc3ccc(F)cc3)NC2=O)cc1OC`: 25.3%.

Consider `CCOC(=O)C1=C(C)N=c2s/c(=C\c3ccc4c(c3)OCO4)c(=O)n2C1c1ccc(OC)c(Br)c1` (stereo not given), for which the inhibition is 3.8%.

Take `O=C1/C(=C/c2ccc(Br)cc2)SC(=S)N1CCc1ccccc1`: the inhibition was 3.2%.

`O=C1c2ccccc2C(=O)c2c(NC3CCCCC3)cccc21`: the inhibition is -14.5%.

Consider `O=C1C=CC2=C3Oc4c(ccc5cc(O)ccc45)C(c4ccccc4C(=O)O)C3C=CC2=C1` (stereo not given), for which the inhibition was 103% (active).

As to `O=C(Nc1ccc(N2CCOCC2)cc1)c1ccc2c(c1)OCO2`, the inhibition was -5.6%. On to `COc1ccc(C2SCCN2C(=O)c2cc3ccccc3oc2=O)cc1` (stereo not given), for which the inhibition is -6.8%. Then `Cc1ccc(-c2cc(C(=O)N3CC(C)CC(C)C3)c3ccccc3n2)cc1C` (stereo not given), with -17%; and `CC(C)c1ccc(C=NCCCO)cc1`, with -12.6%; and `CCOC(=O)c1cnn(-c2ccccc2)c1NC(=O)c1ccc([N+](=O)[O-])cc1`, with 1.7%. Then `CCc1ccc(-n2c(C)cc(/C=C3/SC(=S)NC3=O)c2C)cc1`, with 7.1%; and `Cc1ccc(S(=O)(=O)N(CC(O)CN(C)C)c2cccc3ccccc23)cc1` (stereo not given), with 104% (active); and `Cc1ccc(-c2csc(NC(=O)c3ccc(Cl)cc3)n2)cc1`, with 7%.

`Cc1cccc(NC(=O)/C(C#N)=C/c2ccc(-c3ccccc3[N+](=O)[O-])o2)c1`: the inhibition is 2.3%.

For `COC(=O)c1ccc(C(=O)Nc2cc(Cl)ccc2Cl)cc1NC(=O)c1ccccc1C`, the inhibition was -11.5%. Next, `Cc1cccc(NC(=O)COc2cc(C)c(Cl)c(C)c2)c1C`: 2%; `O=C(O)C(Sc1nc2ccccc2s1)c1ccccc1` (stereo not given): -17.3%; `COc1ccc(NCN2C(=O)CSC2=O)cc1Cl`: 5.1%. Turning to `CC(C)(C)c1ccc(OCC(=O)Nc2cccc(NC(=O)c3ccccc3)c2)cc1`, the inhibition was -1.7%. For `O=C(NC(=S)Nc1ccc(-c2nc3cc(Cl)ccc3o2)cc1)c1ccco1`, the inhibition was 4.7%. With `COc1ccc(C(=O)Nc2nc3ccc(C)cc3s2)cc1Br`, the inhibition was 4.5%.

Regarding `CCOc1cc(/C=N/NC(=O)c2cc(C)[nH]n2)ccc1Oc1ccc([N+](=O)[O-])cc1[N+](=O)[O-]`, the inhibition is 6.3%. Next, `COc1ccccc1C(=O)NC(NC(=O)c1ccccc1OC)c1ccc(Br)cc1`: 7.8%; `COc1cccc(C(=O)N2N=C(c3ccc(F)cc3)CC2(O)C(F)(F)F)c1` (stereo not given): 4.2%.

For `N#C/C(=C/c1cc(Cl)c(O)c(Cl)c1)C(=O)Nc1cccc(Br)c1`, the inhibition is 102% (active). Next, `COc1cc(OC)cc(C(=O)N/N=C(\C)CC(=O)Nc2ccccc2-c2ccccc2)c1`: -23.1%; `O=C(Nc1ccc(OC(F)(F)F)cc1)c1cnn2c(C(F)(F)F)cc(-c3ccco3)nc12`: 0.1%.

On to `CC1(C)Cc2ccccc2C(N/N=C/c2c(O)ccc3ccccc23)=N1`, for which the inhibition is 5%. Then `NC(=S)N/N=C(/Cc1ccccc1)c1ccc(-c2ccccc2)cc1`, with 6.5%; and `CC1=NN(c2ccc(S(N)(=O)=O)cc2)C(=O)/C1=C\c1ccc(-c2ccc(Cl)c(C(=O)O)c2)o1`, with 9.9%. In the case of `CCCOc1ccc(N2C(=O)CC(NCCc3ccc(Cl)cc3)C2=O)cc1` (stereo not given), the inhibition is -18.1%. Then `O=C1/C(=C/c2ccc(-c3ccc(Cl)cc3C(=O)O)o2)Sc2ccccc21`, with 99% (active). Next, `Cc1ccc(N2C(=O)NC(=O)/C(=C\c3cccc(C)c3)C2=O)cc1`: 4.7%; `Cc1ccc(-c2cc(C(=O)NCc3ccccc3)c3ccccc3n2)o1`: 53.4% (active); `Cc1ccc(OCC(=O)NCc2ccc(F)cc2)c(Br)c1`: 0%. On to `O=C(Nc1cccc(Br)c1)C(=O)NC1CCCC1`, for which the inhibition was -7.9%.

Consider `Cc1[nH]n(-c2ccccc2)c(=O)c1C(c1ccc(C(F)(F)F)cc1)c1c(C)[nH]n(-c2ccccc2)c1=O`, for which the inhibition was 104% (active). On to `Cc1[nH]n(-c2ccccc2)c(=O)c1C(=O)C(F)(F)F`, for which the inhibition was 3.1%.

In general, inhibition refers to the drop in the measured response relative to a control, in per cent.
